High-throughput results as filed in PubChem BioAssay.
Only some compounds are listed: those with a hit (about 3.5% of all), similar ones and a draw of the others.
MITF primary: MITF inhibitors, primary screen, biochemical, AlphaScreen, human; Microphthalmia-associated transcription factor (Homo sapiens), O75030; AID 1259374, 2018; inhibition, % at 2.6 µM; AlphaScreen MITF homodimerization, bead proximity signal; 0.91% of 650,000 active; in the data active = inhibition above about 50%;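 note: 0% = vehicle wells with protein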
TEAD-YAP block: TEAD-YAP interaction inhibition, primary screen, TEAD-YAP interaction inhibitor project, luminescence, HEK-TIYL cells; inhibition, % at 9.12 µM; 1.4% of 640,000 active; TEAD-Gal4/YAP UAS-luciferase luminescence; in the data active = inhibition above about 32%;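 note: 0% = median of test compound wells and 100% = reference inhibitor wells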
GPR151 ag: activators of human GPR151, primary screen, cell-based, PathHunter beta-arrestin, luminescence. G-protein coupled receptor 151 (Homo sapiens), Q8TDV0. PathHunter beta-arrestin GPR151 cells. activation, % at 11.2 µM. 1% of 650,000 active. AID 1508602, 2020; in the data active = activation above about 4.9%;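 note: 0% = median of compound wells and 100% = cells with positive control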
Target sequence (Q8TDV0 whole entry, looked up): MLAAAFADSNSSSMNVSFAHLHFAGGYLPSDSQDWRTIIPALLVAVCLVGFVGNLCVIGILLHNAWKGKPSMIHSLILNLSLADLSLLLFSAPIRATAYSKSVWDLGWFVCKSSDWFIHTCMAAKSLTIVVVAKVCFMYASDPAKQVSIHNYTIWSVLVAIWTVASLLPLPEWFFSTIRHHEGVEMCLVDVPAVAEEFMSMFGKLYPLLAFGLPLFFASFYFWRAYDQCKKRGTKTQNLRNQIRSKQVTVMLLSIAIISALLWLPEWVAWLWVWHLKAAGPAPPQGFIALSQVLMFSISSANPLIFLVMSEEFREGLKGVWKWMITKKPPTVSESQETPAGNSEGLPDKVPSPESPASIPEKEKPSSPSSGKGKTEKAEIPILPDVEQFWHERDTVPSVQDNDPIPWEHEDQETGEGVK
FBW7 activator: FBW7 E3 ligase activators, primary screen, biochemical, AlphaScreen, human | F-box/WD repeat-containing protein 7 (Homo sapiens), Q969H0 | AlphaScreen FBW7–phospho-cyclin E peptide binding, activator screen | normalized activity (activation), % at 26.1 µM | 0.13% of 650,000 active | AID 1259310, 2017; in the data active = normalized activity above about 1.9%;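 note: purified mutant Fbw7 with reduced substrate affinity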
GPR151 confirm: GPR151 activators, triplicate retest, confirmation, cell-based, PathHunter beta-arrestin, luminescence; shares compounds with GPR151 ag; GPR151 PathHunter beta-arrestin cells, 90 min; % of EA-reagent control over plate median; activation, % at 11.2 µM; 6,700 tested, under 10 active; AID 1508609, 2020;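 active = mean percent activation across replicates above the confirmation screen cutoff of 4.91%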
GPR119 counter: GPR119 activators in beta-arrestin cells, counter-screen for GPR151 activator project, cell-based, PathHunter beta-arrestin, luminescence, triplicate; shares compounds with GPR151 ag; 90 min; 0 = compound-well median, 100 = enzyme-acceptor control; activation, % at 11.2 µM; 0.3% of 6,700 active; AID 1508611, 2020;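 active = mean percent activation in the counterscreen above 29.09%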;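 note: counterscreen on off-target GPR119 to flag nonselective hits from the GPR151 activator screen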
Starred values were filed as active, the others as inactive; · = no result given; ! = not active in a repeat.

SMILES | MITF primary | TEAD-YAP block | GPR151 ag | FBW7 activator | GPR151 confirm | GPR119 counter
O=C(CSc1nnc(CNC(=O)c2ccco2)n1-c1ccc(F)cc1)Nc1nccs1 | 0 | 3 | 1 | 0 | · | ·
O=C(CSc1ccc(-c2ccc3c(c2)OCO3)nn1)N1CCCC1 | 1 | 6 | -1 | 0 | · | ·
COc1ccc(NC(=O)C2C3C=CC4(O3)C2C(=O)N(C(C)CCc2ccccc2)C4C(=O)NC2CCCC(C)C2C)cc1 (stereo not drawn) | 1 | 9 | 7.0* | 0 | 0 | -3
COc1ccc(OC)c(NC(=O)c2ccc(C)c(Br)c2)c1 | 2 | -21 | 7.9* | 0 | 0 | -10
COCC(=O)NCC1CCC2(CCN(C/C(C)=C/c3ccccc3)CC2)O1 (stereo not drawn) | -4 | 5 | 5.1* | 0 | 1 | 10
O=C(Nc1nc2ccccc2[nH]1)c1ccc(Br)cc1 | 21 | 25 | 8.0* | 0 | -4 | -18
O=[N+]([O-])c1cccc(CNc2cccc(F)c2)c1 | 6 | 5 | 11* | 0 | 1 | 3
Cc1cc(OCC(=O)N2CCCC2)c(C)cc1Br | 14 | 2 | -1 | 1 | · | ·
Cc1nn(C)c(C)c1-c1nc(C(=O)NC2CCN(Cc3ccccc3)CC2)cs1 | 8 | -16 | 8.7* | 0 | 0 | -7
O=[N+]([O-])/C=C/N1CCOCC1 | 10 | 0 | 5.5* | 0 | 0 | -1
COc1ccc(-c2cnnc(N[C@H]3CCCCNC3=O)n2)cc1 | 2 | -20 | 0 | 0 | · | ·
CCC(O)CNC(=O)C1CCN(c2nc(C)c3cc(C)c(C)cc3n2)CC1 (stereo not drawn) | 4 | 1 | -1 | 0 | · | ·
Cc1ccc2c(c1)cc(CN1CCCC(c3nncn3C)C1)c(=O)n2Cc1cccc(F)c1 (stereo not drawn) | 9 | -7 | -1 | 0 | · | ·
COc1cc(OC)cc(C(=O)NNC(=S)NCc2ccco2)c1 | 6 | -2 | 7.2* | 0 | -1 | -13
COc1ccc(C(=O)Nc2cccc(-c3nc4ncccc4o3)c2C)cc1[N+](=O)[O-] | 12 | 6 | 1 | 0 | · | ·
CC(C)CCNC(=O)c1ccc(N(Cc2ccccc2Cl)S(C)(=O)=O)cc1 | 24 | -2 | 7.9* | 0 | 0 | -7
CCOc1cccc2cc(C(=O)Nc3ccc(C(=O)O)cc3)c(=O)oc12 | 10 | -7 | -1 | 0 | · | ·
C[n+]1ccccc1/C=C/c1ccc([N+](=O)[O-])cc1 | 2 | -11 | 6.6* | 0 | 0 | 1
COc1cc(NC(=O)CN2C(=O)CCC2=O)cc(OC)c1OC | 1 | -3 | 0 | 0 | · | ·
COc1ccc(/C=C(\NC(=O)c2ccc(OC)cc2)C(=O)NC(C)C(=O)O)cc1 (stereo not drawn) | 14 | 1 | 2 | 0 | · | ·
C/C(=N/NC(=O)CNC(=O)c1ccccc1O)c1ccc(F)cc1 | 12 | -1 | -1 | 0 | · | ·
Cc1nnc2ccc(SCC(=O)NCc3csc(-c4cccs4)n3)nn12 | -11 | -27 | 5.6* | -1 | 1 | 16
CCOc1ccc(/C=C(/C#N)c2nc(-c3ccc(Br)cc3)cs2)c(OCC)c1 | 0 | 5 | 0 | 0 | · | ·
CCC(C(=O)NCCCN1CCOCC1)n1ncn2c(cc3occc32)c1=O (stereo not drawn) | 11 | 0 | 9.9* | 0 | 1 | 7
Cc1cc(Nc2ccc(N3CCOCC3)cc2)nc(Nc2ccncc2)n1 | 14 | -2 | -1 | 0 | · | ·
SMILES | MITF primary | TEAD-YAP block | GPR151 ag | FBW7 activator | GPR151 confirm | GPR119 counter
CC1CC(C)CN(C(=O)c2ccc(F)cc2)C1 (stereo not drawn) | 16 | -2 | 2 | 0 | · | ·
O=C(NCc1cccc(Cl)c1)NCc1noc2ccccc12 | -12 | -21 | 6.5* | 0 | 0 | 2
Cc1cc(C(=O)NN2CCOCC2)c(C)o1 | 8 | 3 | 7.6* | 0 | 0 | 7
Cc1ccc(-c2ccc(SCC(=O)N3CCCC3)nn2)cc1 | -9 | -19 | 6.0* | 0 | 0 | 10
CCCOc1ccc(OCC(=O)c2[nH]c(C)c(C(C)=O)c2C)cc1 | 15 | 30 | 0 | 0 | · | ·
COCC(=O)NCC1CCC2(CCN(Cc3ccc(N(C)c4ccccc4)cc3)CC2)O1 (stereo not drawn) | 4 | 3 | 1 | 0 | · | ·
c1ccc(Cc2nnc3sc(-c4ccco4)nn23)cc1 | 1 | -16 | 4 | 0 | · | ·
COc1ccccc1Cn1c(=O)c2cccnc2n(CC(=O)Nc2ccccc2)c1=O | 0 | 1 | 7.0* | 0 | -1 | -8
CCN1CCN(S(=O)(=O)c2ccc3c(c2)SC(C)CN3C(C)=O)CC1 (stereo not drawn) | -3 | 6 | 6.1* | 0 | 0 | -2
Cc1cccc(-c2cc(C(=O)N3CCN(C)CC3)c3ccccc3n2)c1 | 12 | 9 | 5.7* | 0 | 0 | 8
CCc1nnc2n1N(C(C)=O)C(c1ccc(Cl)c(Cl)c1)=C(C(C)=O)S2 | 11 | 17 | 7.1* | 0 | 1 | 2
CC(=N)c1c(O)c2cc([N+](=O)[O-])ccc2oc1=O | 0 | 9 | 5.7* | 0 | 0 | 1
CC(=O)Nc1ccc(NC(=O)c2cccs2)c(C)c1 | -1 | -2 | -1 | 0 | · | ·
COc1ccc(-c2csc(/C(C#N)=C/Nc3ccc(C(N)=O)cc3)n2)cc1OC | -9 | 0 | 1 | 0 | · | ·
O=C(O)C(Oc1ccccc1-n1cccc1)c1ccccc1 (stereo not drawn) | -17 | 4 | 6.4* | 0 | 0 | -8
Cc1ccc2c(c1)-c1c(cnn1CC(=O)NC1CC1)CO2 | 6 | 21 | 6.1* | 1 | 0 | -3
CCN(C)c1nc2nonc2nc1NC1CCCC1 | -11 | 5 | 5.2* | 0 | 1 | -2
CCc1nnc2n1N(C(C)=O)C(c1ccc(Cl)cc1)=C(C(C)=O)S2 | 2 | 19 | 0 | 0 | · | ·
O=C(NCc1ccc(Cl)cc1)C1CCC(Cn2c(=S)[nH]c3ccsc3c2=O)CC1 (stereo not drawn) | 6 | -4 | 7.0* | 0 | 1 | 14
O=C(CC1(O)C(=O)N(Cc2ccccc2)c2ccccc21)c1ccccc1 (stereo not drawn) | 5 | 1 | -1 | 0 | · | ·
CCCC(=O)Nc1ccc(NC(=O)c2ccc(I)cc2)cc1 | -3 | 1 | 10.0* | 0 | 1 | -4
O=C1c2cccc([N+](=O)[O-])c2C(=O)N1CCCCO | 16 | 9 | -2 | 1 | · | ·
COc1ccc(CCS(=O)(=O)Nc2ccc3c(c2)N(C(=O)C2CCCO2)CC3)cc1 (stereo not drawn) | 25 | 4 | 5.8* | 0 | -1 | -16
CCNc1nc(NCc2cccnc2)c2[nH]cnc2n1 | 18 | -4 | -1 | 0 | · | ·
